Reference: PMC7862700, “An all-to-all approach to the identification of sequence-specific readers for epigenetic DNA modifications on cytosine”

Assays:
Test in all cases: DAPPL (digital affinity profiling via proximity ligation, sequencing); 10 mM Tris-HCl pH 7.5, 50 mM NaCl, 1 mM DTT, 4% glycerol, room temperature, 30 min; GST-TFs on glutathione beads, 16-mer random dsDNA library, 0.1% formaldehyde crosslink after washing; high values mean tight binding
FEV = biological target: T1, FEV (Homo sapiens, UniProt Q99581 1-238); conditions: protein: recombinant; tags: N-terminal GST; dsDNA, one strand shown
T1 sequence: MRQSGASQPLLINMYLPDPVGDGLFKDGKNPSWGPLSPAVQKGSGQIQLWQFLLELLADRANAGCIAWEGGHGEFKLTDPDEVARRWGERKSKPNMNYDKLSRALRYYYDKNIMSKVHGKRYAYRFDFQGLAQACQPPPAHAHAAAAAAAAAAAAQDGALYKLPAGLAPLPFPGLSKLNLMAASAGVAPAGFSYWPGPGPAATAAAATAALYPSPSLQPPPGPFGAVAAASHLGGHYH
In short: (§1)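 Binding signal is defined as a hexamer's read frequency for one factor over its frequency for the tag-only sample. To obtain reads, GST-fused human transcription factors were expressed in yeast, captured on glutathione beads, barcoded with DNA and pooled with that sample. Pools met 200 nmole of a 16-mer random double-stranded DNA library in Tris/NaCl/DTT/glycerol buffer for 30 min at room temperature before washing, 0.1% formaldehyde crosslinking, proximity ligation (BsaI/T4 ligase, 1 h, 37 °C), PCR and Illumina NextSeq500 sequencing.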

ETV5 = ETV5 (Homo sapiens, UniProt P41161 1-510); conditions: protein: recombinant; tags: N-terminal GST; dsDNA, one strand shown
Sequence of ETV5 (P41161 whole entry): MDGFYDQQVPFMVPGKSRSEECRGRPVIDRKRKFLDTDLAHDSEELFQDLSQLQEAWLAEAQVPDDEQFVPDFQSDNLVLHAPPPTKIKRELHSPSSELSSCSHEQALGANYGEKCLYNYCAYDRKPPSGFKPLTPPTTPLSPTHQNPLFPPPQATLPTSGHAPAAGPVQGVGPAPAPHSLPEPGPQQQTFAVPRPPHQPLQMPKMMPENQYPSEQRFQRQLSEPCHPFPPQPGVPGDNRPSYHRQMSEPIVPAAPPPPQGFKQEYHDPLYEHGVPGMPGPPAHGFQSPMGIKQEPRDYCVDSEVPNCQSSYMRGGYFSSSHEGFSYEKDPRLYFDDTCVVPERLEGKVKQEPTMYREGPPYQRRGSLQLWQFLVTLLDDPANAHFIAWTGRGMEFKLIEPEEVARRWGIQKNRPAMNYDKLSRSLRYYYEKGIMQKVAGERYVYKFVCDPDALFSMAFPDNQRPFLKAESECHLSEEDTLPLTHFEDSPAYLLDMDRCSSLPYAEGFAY
In short: as §1

HSF1 = HSF1 (Homo sapiens, UniProt Q00613 1-529); conditions: protein: recombinant; tags: N-terminal GST; chain copies: 3; dsDNA, one strand shown
Sequence of HSF1 (Q00613 whole entry): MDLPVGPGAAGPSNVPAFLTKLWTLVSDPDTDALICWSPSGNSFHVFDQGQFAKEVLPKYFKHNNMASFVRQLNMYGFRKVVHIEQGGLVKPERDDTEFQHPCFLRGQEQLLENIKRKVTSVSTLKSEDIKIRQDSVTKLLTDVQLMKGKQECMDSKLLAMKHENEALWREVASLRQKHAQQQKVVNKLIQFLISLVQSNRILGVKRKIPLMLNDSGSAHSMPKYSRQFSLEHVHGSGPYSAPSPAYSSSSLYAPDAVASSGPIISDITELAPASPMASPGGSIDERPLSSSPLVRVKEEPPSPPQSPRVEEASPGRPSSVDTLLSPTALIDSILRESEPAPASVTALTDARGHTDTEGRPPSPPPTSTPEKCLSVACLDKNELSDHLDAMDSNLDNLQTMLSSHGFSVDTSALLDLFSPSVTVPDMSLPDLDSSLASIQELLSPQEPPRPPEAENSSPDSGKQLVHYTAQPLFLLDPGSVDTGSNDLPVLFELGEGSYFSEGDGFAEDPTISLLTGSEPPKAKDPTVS
In short: as §1

SPIC = biological target: T2, SPIC (Homo sapiens, UniProt Q8N5J4 1-248); conditions: protein: recombinant; tags: N-terminal GST; dsDNA, one strand shown
T2 sequence: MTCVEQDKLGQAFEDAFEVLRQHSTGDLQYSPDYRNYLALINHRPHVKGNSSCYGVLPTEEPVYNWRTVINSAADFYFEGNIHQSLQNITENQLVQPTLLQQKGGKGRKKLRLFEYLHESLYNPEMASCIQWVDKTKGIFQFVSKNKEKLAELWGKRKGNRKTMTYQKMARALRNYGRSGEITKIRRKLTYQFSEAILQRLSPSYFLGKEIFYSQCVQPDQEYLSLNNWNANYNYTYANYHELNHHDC
In short: as §1

ELF4 = ELF4 (Homo sapiens, UniProt Q99607 1-663); conditions: protein: recombinant; tags: N-terminal GST; dsDNA, one strand shown
Sequence of ELF4 (Q99607 whole entry): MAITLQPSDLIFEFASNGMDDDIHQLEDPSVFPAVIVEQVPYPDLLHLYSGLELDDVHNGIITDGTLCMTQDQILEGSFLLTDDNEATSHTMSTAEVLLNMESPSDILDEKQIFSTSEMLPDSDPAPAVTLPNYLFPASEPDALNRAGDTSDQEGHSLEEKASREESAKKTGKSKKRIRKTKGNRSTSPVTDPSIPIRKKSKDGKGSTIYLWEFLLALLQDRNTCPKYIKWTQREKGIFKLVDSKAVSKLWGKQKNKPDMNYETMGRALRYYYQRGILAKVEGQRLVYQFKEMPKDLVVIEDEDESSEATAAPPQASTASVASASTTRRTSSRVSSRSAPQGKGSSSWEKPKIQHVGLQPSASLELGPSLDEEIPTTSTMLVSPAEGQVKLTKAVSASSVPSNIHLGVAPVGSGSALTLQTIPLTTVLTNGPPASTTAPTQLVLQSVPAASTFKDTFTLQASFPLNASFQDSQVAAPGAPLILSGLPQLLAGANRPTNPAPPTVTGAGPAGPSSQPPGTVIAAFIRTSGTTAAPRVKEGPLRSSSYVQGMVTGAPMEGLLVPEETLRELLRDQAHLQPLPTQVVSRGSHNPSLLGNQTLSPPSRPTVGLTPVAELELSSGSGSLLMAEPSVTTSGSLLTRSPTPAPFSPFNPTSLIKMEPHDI
In short: as §1

ELK4 = biological target: T3, ELK4 (Homo sapiens, UniProt P28324-2 1-405); conditions: protein: recombinant; tags: N-terminal GST; dsDNA, one strand shown
T3 sequence: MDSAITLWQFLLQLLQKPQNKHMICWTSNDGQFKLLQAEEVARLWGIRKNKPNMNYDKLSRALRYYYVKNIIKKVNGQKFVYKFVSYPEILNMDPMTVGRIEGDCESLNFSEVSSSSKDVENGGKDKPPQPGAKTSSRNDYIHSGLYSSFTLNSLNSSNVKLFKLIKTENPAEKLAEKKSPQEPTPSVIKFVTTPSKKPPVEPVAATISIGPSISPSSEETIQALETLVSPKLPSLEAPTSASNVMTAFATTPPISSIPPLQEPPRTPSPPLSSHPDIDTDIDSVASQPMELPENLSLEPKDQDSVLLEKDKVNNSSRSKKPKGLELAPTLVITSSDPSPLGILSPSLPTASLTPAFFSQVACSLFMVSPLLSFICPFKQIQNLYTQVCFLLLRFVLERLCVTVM
In short: as §1

ETV2 = biological target: T4, ETV2 (Homo sapiens, UniProt O00321 1-342); conditions: protein: recombinant; tags: N-terminal GST; dsDNA, one strand shown
T4 sequence: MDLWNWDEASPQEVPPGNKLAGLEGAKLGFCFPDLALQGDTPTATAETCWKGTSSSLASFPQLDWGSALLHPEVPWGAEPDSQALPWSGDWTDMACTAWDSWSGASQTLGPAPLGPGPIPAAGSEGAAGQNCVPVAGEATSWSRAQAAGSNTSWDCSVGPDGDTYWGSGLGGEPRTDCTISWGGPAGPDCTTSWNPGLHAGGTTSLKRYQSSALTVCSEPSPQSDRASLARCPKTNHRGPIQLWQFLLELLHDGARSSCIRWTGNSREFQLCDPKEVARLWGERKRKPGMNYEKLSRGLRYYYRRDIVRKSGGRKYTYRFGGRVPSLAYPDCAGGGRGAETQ
In short: as §1

ELF3 = biological target: T5, ELF3 (Homo sapiens, UniProt P78545 1-371); conditions: protein: recombinant; tags: N-terminal GST; dsDNA, one strand shown
T5 sequence: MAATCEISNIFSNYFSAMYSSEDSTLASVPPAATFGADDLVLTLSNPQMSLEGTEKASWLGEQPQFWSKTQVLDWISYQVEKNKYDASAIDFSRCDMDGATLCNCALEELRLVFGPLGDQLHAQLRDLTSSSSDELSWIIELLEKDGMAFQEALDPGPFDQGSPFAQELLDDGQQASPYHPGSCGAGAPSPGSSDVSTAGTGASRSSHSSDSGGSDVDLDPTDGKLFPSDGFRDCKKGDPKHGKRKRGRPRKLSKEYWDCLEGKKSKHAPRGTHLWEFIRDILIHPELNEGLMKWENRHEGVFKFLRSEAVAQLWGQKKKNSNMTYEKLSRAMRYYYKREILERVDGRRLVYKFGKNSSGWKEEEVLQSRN
In short: as §1

CRX = CRX (Homo sapiens, UniProt O43186 1-299); conditions: protein: recombinant; tags: N-terminal GST; dsDNA, one strand shown
Sequence of CRX (O43186 whole entry): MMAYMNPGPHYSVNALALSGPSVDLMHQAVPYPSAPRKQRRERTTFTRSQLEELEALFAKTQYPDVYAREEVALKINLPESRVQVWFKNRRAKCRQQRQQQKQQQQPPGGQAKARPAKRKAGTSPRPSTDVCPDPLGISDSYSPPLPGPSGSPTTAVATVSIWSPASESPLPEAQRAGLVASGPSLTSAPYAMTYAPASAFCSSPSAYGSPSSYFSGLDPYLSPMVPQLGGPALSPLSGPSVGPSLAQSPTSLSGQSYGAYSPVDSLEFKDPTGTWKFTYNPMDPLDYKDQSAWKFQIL
In short: as §1

ETV1 = ETV1 (Homo sapiens, UniProt P50549 1-477); conditions: protein: recombinant; tags: N-terminal GST; dsDNA, one strand shown
Sequence of ETV1 (P50549 whole entry): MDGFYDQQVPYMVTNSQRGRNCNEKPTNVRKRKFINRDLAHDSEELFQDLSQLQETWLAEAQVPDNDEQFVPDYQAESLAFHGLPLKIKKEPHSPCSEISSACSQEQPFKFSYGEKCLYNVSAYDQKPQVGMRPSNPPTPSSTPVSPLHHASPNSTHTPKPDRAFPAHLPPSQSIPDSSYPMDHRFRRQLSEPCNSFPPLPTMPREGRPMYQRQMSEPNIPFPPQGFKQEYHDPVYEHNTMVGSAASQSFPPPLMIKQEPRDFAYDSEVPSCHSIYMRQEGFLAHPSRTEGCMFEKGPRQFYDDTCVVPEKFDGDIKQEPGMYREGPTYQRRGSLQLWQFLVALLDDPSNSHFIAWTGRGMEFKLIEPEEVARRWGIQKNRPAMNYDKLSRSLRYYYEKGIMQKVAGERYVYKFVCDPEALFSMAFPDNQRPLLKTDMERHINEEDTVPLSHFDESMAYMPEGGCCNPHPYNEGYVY
In short: as §1

ERF = biological target: T6, ERF (Homo sapiens, UniProt P50548 1-548); conditions: protein: recombinant; tags: N-terminal GST; dsDNA, one strand shown
T6 sequence: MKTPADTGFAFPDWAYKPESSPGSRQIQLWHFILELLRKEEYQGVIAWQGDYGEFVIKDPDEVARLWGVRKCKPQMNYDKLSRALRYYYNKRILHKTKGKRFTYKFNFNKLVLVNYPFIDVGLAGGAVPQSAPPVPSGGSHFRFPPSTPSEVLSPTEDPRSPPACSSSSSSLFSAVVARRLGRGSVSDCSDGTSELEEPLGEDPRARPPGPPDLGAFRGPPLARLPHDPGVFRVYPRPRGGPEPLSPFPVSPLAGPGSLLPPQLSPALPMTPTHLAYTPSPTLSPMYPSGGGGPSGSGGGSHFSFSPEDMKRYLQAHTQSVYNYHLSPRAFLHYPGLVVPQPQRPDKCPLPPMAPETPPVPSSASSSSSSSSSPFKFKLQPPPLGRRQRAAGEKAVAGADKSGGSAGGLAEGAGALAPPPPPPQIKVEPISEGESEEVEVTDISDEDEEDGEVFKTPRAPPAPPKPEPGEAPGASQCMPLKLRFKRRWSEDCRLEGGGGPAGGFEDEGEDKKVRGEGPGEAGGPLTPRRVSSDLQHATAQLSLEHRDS
In short: as §1

ETV3L = biological target: T7, ETV3L (Homo sapiens, UniProt Q6ZN32 1-361); conditions: protein: recombinant; tags: N-terminal GST; dsDNA, one strand shown
T7 sequence: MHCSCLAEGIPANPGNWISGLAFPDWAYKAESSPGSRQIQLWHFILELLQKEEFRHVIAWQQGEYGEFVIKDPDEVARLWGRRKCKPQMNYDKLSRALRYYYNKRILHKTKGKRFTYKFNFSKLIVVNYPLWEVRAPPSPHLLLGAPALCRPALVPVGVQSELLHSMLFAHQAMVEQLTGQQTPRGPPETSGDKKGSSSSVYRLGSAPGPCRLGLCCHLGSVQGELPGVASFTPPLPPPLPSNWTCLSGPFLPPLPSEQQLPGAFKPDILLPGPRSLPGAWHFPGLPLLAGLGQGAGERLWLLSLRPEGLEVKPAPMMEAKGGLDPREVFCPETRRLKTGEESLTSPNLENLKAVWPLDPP
In short: as §1

ETS2 = biological target: T8, ETS2 (Homo sapiens, UniProt P15036 1-469); conditions: protein: recombinant; tags: N-terminal GST; dsDNA, one strand shown
T8 sequence: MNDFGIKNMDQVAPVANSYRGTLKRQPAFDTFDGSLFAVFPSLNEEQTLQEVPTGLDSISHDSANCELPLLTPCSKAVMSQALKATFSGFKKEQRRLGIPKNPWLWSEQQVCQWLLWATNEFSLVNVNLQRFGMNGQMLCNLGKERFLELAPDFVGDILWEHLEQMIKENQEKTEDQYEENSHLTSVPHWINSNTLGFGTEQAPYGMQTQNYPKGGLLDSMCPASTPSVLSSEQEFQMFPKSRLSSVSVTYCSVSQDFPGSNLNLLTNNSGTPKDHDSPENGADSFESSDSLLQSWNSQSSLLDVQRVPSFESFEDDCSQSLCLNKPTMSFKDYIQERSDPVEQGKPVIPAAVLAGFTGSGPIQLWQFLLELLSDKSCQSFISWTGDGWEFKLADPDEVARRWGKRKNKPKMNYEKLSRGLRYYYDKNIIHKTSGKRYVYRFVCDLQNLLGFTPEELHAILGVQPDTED
In short: as §1

SPDEF = biological target: T9, SPDEF (Homo sapiens, UniProt O95238 1-335); conditions: protein: recombinant; tags: N-terminal GST; dsDNA, one strand shown
T9 sequence: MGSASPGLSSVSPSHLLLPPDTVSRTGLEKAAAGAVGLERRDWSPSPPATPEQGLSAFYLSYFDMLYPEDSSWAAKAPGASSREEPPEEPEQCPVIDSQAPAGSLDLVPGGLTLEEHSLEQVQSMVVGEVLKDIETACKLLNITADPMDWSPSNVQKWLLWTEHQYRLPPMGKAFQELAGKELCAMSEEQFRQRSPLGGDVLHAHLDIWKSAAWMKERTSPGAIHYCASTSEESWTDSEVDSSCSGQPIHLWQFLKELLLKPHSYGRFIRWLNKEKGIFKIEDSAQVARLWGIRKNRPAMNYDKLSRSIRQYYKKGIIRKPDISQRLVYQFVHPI
In short: as §1

ETV7 = biological target: T10, ETV7 (Homo sapiens, UniProt Q9Y603 1-341); conditions: protein: recombinant; tags: N-terminal GST; dsDNA, one strand shown
T10 sequence: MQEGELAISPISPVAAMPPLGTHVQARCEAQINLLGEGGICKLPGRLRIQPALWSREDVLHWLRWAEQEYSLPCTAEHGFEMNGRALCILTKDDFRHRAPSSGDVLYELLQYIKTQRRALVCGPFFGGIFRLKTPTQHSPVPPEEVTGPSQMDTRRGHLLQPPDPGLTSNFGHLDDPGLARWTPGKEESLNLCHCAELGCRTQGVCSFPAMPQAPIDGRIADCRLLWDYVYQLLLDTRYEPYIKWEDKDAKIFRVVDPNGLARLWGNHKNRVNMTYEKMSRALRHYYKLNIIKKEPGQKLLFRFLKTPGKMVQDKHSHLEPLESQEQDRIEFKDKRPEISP
In short: as §1

ELF5 = biological target: T11, ELF5 (Homo sapiens, UniProt Q9UKW6-2 1-255); conditions: protein: recombinant; tags: N-terminal GST; dsDNA, one strand shown
T11 sequence: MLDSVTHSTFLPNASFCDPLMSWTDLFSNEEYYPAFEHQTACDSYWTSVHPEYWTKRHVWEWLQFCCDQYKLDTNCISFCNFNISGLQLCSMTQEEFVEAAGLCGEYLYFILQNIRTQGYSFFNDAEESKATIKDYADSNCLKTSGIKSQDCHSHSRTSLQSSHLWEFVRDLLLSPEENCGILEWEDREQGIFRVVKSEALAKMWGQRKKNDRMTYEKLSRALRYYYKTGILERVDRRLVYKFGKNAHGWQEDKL
In short: as §1

ETV3 = biological target: T12, ETV3 (Homo sapiens, UniProt P41162-2 1-143); conditions: protein: recombinant; tags: N-terminal GST; dsDNA, one strand shown
T12 sequence: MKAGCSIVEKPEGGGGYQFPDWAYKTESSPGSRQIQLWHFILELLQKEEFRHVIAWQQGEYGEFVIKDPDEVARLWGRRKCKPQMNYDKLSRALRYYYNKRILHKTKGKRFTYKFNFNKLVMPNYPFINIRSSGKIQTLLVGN
In short: as §1

ETV6 = ETV6 (Homo sapiens, UniProt P41212 1-452); conditions: protein: recombinant; tags: N-terminal GST; dsDNA, one strand shown
Sequence of ETV6 (P41212 whole entry): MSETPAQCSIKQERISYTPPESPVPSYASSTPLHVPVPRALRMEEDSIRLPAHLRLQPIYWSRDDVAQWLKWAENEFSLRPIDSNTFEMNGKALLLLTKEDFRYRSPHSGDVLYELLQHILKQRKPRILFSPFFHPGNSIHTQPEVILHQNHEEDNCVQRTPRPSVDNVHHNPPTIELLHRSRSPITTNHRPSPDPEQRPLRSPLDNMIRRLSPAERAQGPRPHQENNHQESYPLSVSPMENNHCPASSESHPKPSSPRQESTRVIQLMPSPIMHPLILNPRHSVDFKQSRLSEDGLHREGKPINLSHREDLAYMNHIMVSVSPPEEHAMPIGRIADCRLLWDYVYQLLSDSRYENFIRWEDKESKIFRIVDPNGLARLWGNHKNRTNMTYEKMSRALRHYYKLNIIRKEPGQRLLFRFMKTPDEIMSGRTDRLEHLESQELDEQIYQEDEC
In short: as §1

**Q.** Which results are given for CTGAAA?
**A.** binding signal (FEV): 1.25 fold enrichment (6-mer frequency, TF over GST control); binding signal (ETV5): 1.22 fold enrichment (6-mer frequency, TF over GST control); binding signal (HSF1): 1.16 fold enrichment (6-mer frequency, TF over GST control); binding signal (SPIC): 1.35 fold enrichment (6-mer frequency, TF over GST control); binding signal (ELF4): 1.13 fold enrichment (6-mer frequency, TF over GST control); binding signal (ELK4): 1.19 fold enrichment (6-mer frequency, TF over GST control); binding signal (ETV2): 1.15 fold enrichment (6-mer frequency, TF over GST control); binding signal (ELF3): 1.28 fold enrichment (6-mer frequency, TF over GST control); binding signal (CRX): 1 fold enrichment (6-mer frequency, TF over GST control); binding signal (ETV1): 1.1 fold enrichment (6-mer frequency, TF over GST control); binding signal (ERF): 1.09 fold enrichment (6-mer frequency, TF over GST control); binding signal (ETV3L): 1.1 fold enrichment (6-mer frequency, TF over GST control); binding signal (ETS2): 1.19 fold enrichment (6-mer frequency, TF over GST control); binding signal (SPDEF): 1.16 fold enrichment (6-mer frequency, TF over GST control); binding signal (ETV7): 1.12 fold enrichment (6-mer frequency, TF over GST control); binding signal (ELF5): 1.09 fold enrichment (6-mer frequency, TF over GST control); binding signal (ETV3): 1.17 fold enrichment (6-mer frequency, TF over GST control); binding signal (ETV6): 1.16 fold enrichment (6-mer frequency, TF over GST control)
